From PubChem BioAssay AID1347146 (National Center for Advancing Translational Sciences (NCATS), 2019) come the findings set out here.

Inconclusive results are not listed. Unmarked numbers belong to inactive results. Calls of active or inactive are those of the source. Calls follow the shape of the dose curve; as a rule, active = well fitted inhibition curve with a large enough effect; inconclusive = small, poorly fitted or top-dose-only effect; inactive = no such curve, though single readings can be large or run the other way.
Potency is read from the fitted curve at half-maximal effect.

The target in this assay is Nicotinamide N-methyltransferase (Homo sapiens) (UniProt P40261). Nature of the assay: qHTS Assay for Inhibitors of N-terminal methyltransferase 1 (NTMT1): NNMT MTaseGlo counterscreen assay.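 As to activity change, negative = inhibition: plate controls were DMSO without inhibitor for no effect and no-enzyme control for full effect.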 Particulars: NNMT enzyme, MTase-Glo luminescence counterscreen; series mostly up to 57.1 µM; activity change, negative = inhibition: at the top concentration. From the text: Assay Submitter (PI): Rong Huang Ph.D, Purdue University, West Lafayette, IN 47907
Nicotinamide N-methyltransferase (Homo sapiens), sequence (P40261 whole entry, looked up): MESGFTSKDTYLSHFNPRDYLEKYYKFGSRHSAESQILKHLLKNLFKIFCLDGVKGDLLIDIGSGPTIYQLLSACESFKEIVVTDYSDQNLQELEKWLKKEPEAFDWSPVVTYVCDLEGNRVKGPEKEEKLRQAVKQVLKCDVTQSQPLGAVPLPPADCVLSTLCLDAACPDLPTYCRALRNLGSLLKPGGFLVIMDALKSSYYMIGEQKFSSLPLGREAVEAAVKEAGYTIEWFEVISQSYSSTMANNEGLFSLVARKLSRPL
The N-terminal methytransferase 1 is the first methyltransferase that methylates protein alpha-N-amines and plays an important role in regulating cell mitosis, chromatin interactions and DNA repair. It is observed to be over-expressed in various cancer patient tissues like malignant melanoma and colorectal cancer tissues. Knockdown of NTMT1 in cancer cells causes cell mitotic defects and enhances sensitivity to DNA damaging chemotherapeutics. […] These critical cellular processes in which NTMT1 is implicated, coupled with emerging links to cellular dysfunction, strengthen the inference that NTMT1 is a compelling novel anticancer target. Progress have been made in understanding the molecular properties of NTMT1 and the biological consequences of protein alpha-N-terminal methylation, but there are no specific small molecule probes available for NTMT1 to fully characterize its MTase activity. To address this unmet need, a panel of assay is created and established to enable quantitative high-throughput screening (qHTS) for novel, potent, and selective small molecule NTMT1 inhibitors. Two orthogonal qHTS that use different reagents (ThioGlo vs. MTaseGlo) are developed for primary robotic screening against the NCATS chemical library of more than 400,000 small molecules. Identified inhibitors are reacquired, validated, and further characterized.
MTaseGlo Assay is a luminescence screen that measure the activity of methyltransferases based on the reaction product S-adenosyl homocysteine (SAH). The substrate SAM is converted to SAH upon enzyme activation. MTase-Glo reagent and detection solution convert SAH to ATP and measure the light from the luciferase reaction. Nicotinamide N-methyltransferase (NNMT) is a cystolic enzyme that catalyzes the transfer of a methyl group from the co-factor SAM onto the substrate, nicotinamide (NA) to form 1-methyl-nicotinamide (MNA) and SAH. NNMT MTaseGlo assay is used as a counterscreen to evaluate selectivity of identified inhibitors.
Early Translation Branch (ETB)
National Center for Advancing Translational Sciences (NCATS)
National Institute of Health (NIH)
NNMT enzyme, SAM, NA, and control is provided by the Huang laboratory.
In brief, 3 µL of enzyme mixture (final concentrations of 125 nM and 100 µM for NNMT and SAM, respectively) into all wells of a 1,536-well solid-bottom white plate (Greiner Bio One, Monroe, NC). 23 nL of DMSO or compound (final concentration range 234 nM to 143 microM) was transferred via Wako Pin-tool (Wako Automation, Richmond, VA) and incubated (RT) for ~15 minutes. Next, 1 µL of substrate (final concentration 1 µM NA) or buffer was dispensed, and the reaction proceeded for 30 minutes (RT, protected from light) followed by a 1 microL addition of [5X] MTase-Glo Reagent(R). Samples were incubated (RT, protected from light) for 30 minutes to allow for SAH to be converted to ADP, followed by a 5 microL addition of [1X] MTase-Glo Detection Solution(R) to allow for ADP to be converted to ATP, which was then detected with a luciferase reaction. Samples were centrifuged for 15 seconds at 1,000 RPM's, followed by a RT incubation for 30 minutes. Plates were then read using Luminescence optics on a ViewLux detector. Data were normalized to no-enzyme (0% activity) and no-inhibitor (DMSO; 100%) controls, and the resulting percent inhibition data were fitted to a 4-parameter Hill equation using Graphpad Prism.
(qHTS replaces the single test concentration by a dilution series.)
For the compound `Cc1[nH]c(=O)c(C#N)cc1-c1ccc2nccn2c1`, the “activity change, negative = inhibition” value is -11.5%.

With `Cc1cc2nc3c(=O)[nH]c(=O)nc-3n(C[C@H](O)[C@H](O)[C@H](O)COP(=O)(O)OP(=O)(O)OC[C@H]3O[C@@H](n4cnc5c(N)ncnc54)[C@H](O)[C@H]3O)c2cc1C`, the “activity change, negative = inhibition” value was 162% [at 28.5 µM]. The same measure, in the same setting: as for `NCCc1ccc(O)c(O)c1`, the figure is -6.57%.

With `Nc1nc(Nc2ccccc2)nc2c1ncn2[C@@H]1O[C@H](CO)[C@@H](O)[C@H]1O`, the “activity change, negative = inhibition” value was -12%. `Nc1ncnc2c1ncn2[C@@H]1O[C@H](CO)[C@@H](O)[C@H]1O`: the Potency result is “inactive”.

As for `O=c1c(-c2ccc(O)cc2)coc2cc(O)cc(O)c12`, the “activity change, negative = inhibition” value was -8.39%. Regarding `Cc1ccc(S(=O)(=O)/C=C/C#N)cc1`, the Potency is 15.8 µM (active). Turning to `O=C1NC(=O)C(=Cc2ccc(-c3ccc(F)cc3O)o2)S1`, the “activity change, negative = inhibition” value is -13.8%. For `CC(C)NC[C@H](O)c1ccc(O)c(O)c1`, the Potency result was “inactive”. In the case of `CCN(CC)CCNC(=O)c1c(C)[nH]c(/C=C2\C(=O)Nc3ccc(F)cc32)c1C`, the “activity change, negative = inhibition” value is -14.6%. Still for that read-out and setting: then `CC(CN1c2ccccc2Sc2ccccc21)N(C)C` (stereo not given), with 98.6%; and `COC(=O)[C@H]1[C@H]2C[C@H]3c4[nH]c5ccccc5c4CCN3C[C@H]2CC[C@@H]1O`, with -21%; and `Clc1nccc2c1ccc1ccccc12`, with -13.2%.

As for `C#CCN(C)CCCOc1ccc(Cl)cc1Cl`, the “activity change, negative = inhibition” value was -13.2%. On the same count and under the same terms, as for `O=Nc1ccc2oc(=O)ccc2c1`, the figure is -8.49%; as for `N=C(N)c1ccc(OCCCCCOc2ccc(C(=N)N)cc2)cc1` (tested in a mixture with another compound), -16.6%; as for `Cn1ncc(S(=O)(=O)Cc2ccccc2)c(Br)c1=O`, -13.1%. Still for that read-out and setting: as for `CN(C)CCCN1c2ccccc2Sc2ccccc21`, the figure is -9.98%; as for `COc1cc2c(NC3CCN(C(C)C)CC3)nc(N3CCCN(c4ccccc4)CC3)nc2cc1OCCCN1CCCC1`, -4.98%. Take `S=C(Nc1ccccc1)Nc1nccs1`: the “activity change, negative = inhibition” value was -18.7%. Regarding `CC(C)NCC(O)c1ccc(O)c(O)c1` (stereo not given), the “activity change, negative = inhibition” value is -11.3%. With `Cc1cc(O)c2c(c1)C(=O)c1cc(O)cc(O)c1C2=O`, the “activity change, negative = inhibition” value is -12.1%. Same read-out and setting: then `O=c1ccc2ccc(O)c(O)c2o1`, with -8.78%; and `COc1ccc(C(=O)/C(Cc2cc(OC)c(OC)c(OC)c2)=C(\C(=O)O)c2ccc3c(c2)OCO3)cc1`, with -17.5%; and `COc1cc2nc(N3CCOCC3)nc(NC(C)C)c2cc1OC`, with -19.8%. Same read-out and setting: then `CCNC(=O)[C@H]1O[C@H](n2cnc3c(N)nc(NCCc4ccc(CCC(=O)O)cc4)nc32)[C@@H](O)[C@@H]1O`, with -13.3%.

For the compound `Nc1nc(Cl)nc2c1ncn2[C@@H]1O[C@H](CO)[C@@H](O)[C@@H]1F`, the “activity change, negative = inhibition” value is -14.4% [at 114 µM].

As to `CN(C)[C@@H]1C(=O)C(C(N)=O)=C(O)[C@@]2(O)C(=O)C3=C(O)c4c(O)ccc(Cl)c4[C@@H](O)[C@H]3C[C@@H]12`, the “activity change, negative = inhibition” value was -21.8%. `Brc1c(NC2=NCCN2)ccc2nccnc12`: the “activity change, negative = inhibition” value was -12.4%. Same read-out and setting: as for `N#C/C(=C\c1ccc(O)c(O)c1)C(=O)c1ccc(O)c(O)c1`, the figure is -6.84%; as for `OCCN1CCN(CC/C=C2/c3ccccc3Sc3ccc(C(F)(F)F)cc32)CC1`, -10.3%; as for `NC(Cc1c[nH]c2ccc(O)cc12)C(=O)O` (stereo not given), -8.98%.

Turning to `OC[C@H]1O[C@@H](n2cnc3cncnc32)[C@H](O)[C@@H]1O`, the Potency is 11.2 µM (active). As to `O=C(N[C@@H](Cc1ccccc1)C(=O)CCl)OCc1ccccc1`, the “activity change, negative = inhibition” value is -28.6%. `Cc1cccc(C)c1OCC(N)C(C)C` (stereo not given): the “activity change, negative = inhibition” value is -3.53%. Same read-out and setting: then `C[C@](Cc1ccc(O)c(O)c1)(NN)C(=O)O`, with -14.1%.

For `Oc1cc(O)c2c(c1)O[C@H](c1ccc(O)c(O)c1)[C@@H](O)C2`, the “activity change, negative = inhibition” value is -8.77%. Regarding `COc1cc2c(NC3CCN(C(C)C)CC3)nc(N3CCC(F)(F)CC3)nc2cc1OCCCN1CCCCC1`, the “activity change, negative = inhibition” value is -5.35%. Same read-out and setting: then `CC[N+](CC)(CC)CCOc1cccc(OCC[N+](CC)(CC)CC)c1OCC[N+](CC)(CC)CC`, with -11.5%; and `OC[C@H]1O[C@H](n2cnc3c(N[C@H]4CCC[C@@H]4O)ncnc32)[C@H](O)[C@@H]1O`, with 2.19%.
